Experimental data published in PubChem BioAssay (NCATS).
Results filed as inconclusive are left out. Calls of active or inactive are those of the source. Unless noted, calls come from the whole dose curve; as a rule, active = well fitted inhibition curve with a large enough effect; inconclusive = small, poorly fitted or top-dose-only effect; inactive = flat fitted curve, though single readings scatter.

Key:
[1] = qHTS drug screen for cell cycle checkpoint inhibitors in PARPi-resistant BRCA-mutant ovarian cancer cell lines. (AID 1963452; calls by dose curve); details: PEO1/OlaR viability, CellTiter-Glo luminescence, 96 h, stronger effect = lower value
Method in brief: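 PEO1, PEO4 and PEO1/OlaR ovarian cancer cells, 600 per well, exposed 96 h at 37C to a dilution series. Viability read by CellTiter-Glo luminescence, normalized to DMSO and empty wells; activity summarized as Z-AUC.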

[2] = qHTS profiling for inhibitors of Plasmodium falciparum proliferation (AID 504749); note: potency is the fitted concentration of half-maximal effect;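 for activity, negative = inhibition: 0% = DMSO vehicle and full inhibition = artemisinin control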; for all read-outs here: nearly all actives have a fitted effect of over 60% in size; details: P. falciparum in erythrocytes, SYBR Green DNA, 72 h; for activity, negative = inhibition: at 28.7 µM (top of the series)
Method in brief: (§1)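 SYBR Green fluorescence (ex 485 nm, em 535 nm) reports parasite DNA after 72 h compound exposure of infected red cells at 0.3% parasitemia, 2.5% hematocrit; signal normalized to 0.29 uM artemisinin and vehicle wells.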

3D7 = assay: as above; details: P. falciparum in erythrocytes, SYBR Green DNA, 72 h; series mostly up to 28.7 µM
Method in brief: as §1

7G8 = assay: as above; details: P. falciparum in erythrocytes, SYBR Green DNA, 72 h; series mostly up to 28.7 µM
Method in brief: as §1

AA1029 = assay: as above; details: P. falciparum in erythrocytes, SYBR Green DNA, 72 h; series mostly up to 28.7 µM
Method in brief: as §1

ATS189 = assay: as above; details: P. falciparum in erythrocytes, SYBR Green DNA, 72 h; series mostly up to 28.7 µM
Method in brief: as §1

ATS95 = assay: as above; details: P. falciparum in erythrocytes, SYBR Green DNA, 72 h; series mostly up to 28.7 µM
Method in brief: as §1

C2A = assay: as above; details: P. falciparum in erythrocytes, SYBR Green DNA, 72 h; series mostly up to 28.7 µM
Method in brief: as §1

CP185 = assay: as above; details: P. falciparum in erythrocytes, SYBR Green DNA, 72 h; series mostly up to 28.7 µM
Method in brief: as §1

CP191 = assay: as above; details: P. falciparum in erythrocytes, SYBR Green DNA, 72 h; series mostly up to 28.7 µM
Method in brief: as §1

CP192 = assay: as above; details: P. falciparum in erythrocytes, SYBR Green DNA, 72 h; series mostly up to 28.7 µM
Method in brief: as §1

CP201 = assay: as above; details: P. falciparum in erythrocytes, SYBR Green DNA, 72 h; series mostly up to 28.7 µM
Method in brief: as §1

CP203 = assay: as above; details: P. falciparum in erythrocytes, SYBR Green DNA, 72 h; series mostly up to 28.7 µM
Method in brief: as §1

CP211 = assay: as above; details: P. falciparum in erythrocytes, SYBR Green DNA, 72 h; series mostly up to 28.7 µM
Method in brief: as §1

CP215 = assay: as above; details: P. falciparum in erythrocytes, SYBR Green DNA, 72 h; series mostly up to 28.7 µM
Method in brief: as §1

CP217 = assay: as above; details: P. falciparum in erythrocytes, SYBR Green DNA, 72 h; series mostly up to 28.7 µM
Method in brief: as §1

CP237 = assay: as above; details: P. falciparum in erythrocytes, SYBR Green DNA, 72 h; series mostly up to 28.7 µM
Method in brief: as §1

CP238 = assay: as above; details: P. falciparum in erythrocytes, SYBR Green DNA, 72 h; series mostly up to 28.7 µM
Method in brief: as §1

AS120 = assay: as above; details: P. falciparum in erythrocytes, SYBR Green DNA, 72 h; series mostly up to 28.7 µM
Method in brief: as §1

CP194 = assay: as above; details: P. falciparum in erythrocytes, SYBR Green DNA, 72 h; series mostly up to 28.7 µM
Method in brief: as §1

[3] = measured here: PEO1 parental Z-AUC

COc1cc([C@H]2Oc3cc([C@H]4Oc5cc(O)cc(O)c5C(=O)[C@@H]4O)ccc3O[C@@H]2CO)ccc1O
active: Potency (7G8) 11.2 µM
1.29: Z-AUC [1, 3]
inactive: Z-AUC [1] 1.43 | activity, negative = inhibition ([2]; parasite line A) -10.1% | activity, negative = inhibition ([2]; parasite line B) -14.4% | Potency (3D7) | Potency (AA1029) | Potency (ATS189) | Potency (ATS95) | Potency (C2A) | Potency (CP185) | Potency (CP191) | Potency (CP192) | Potency (CP201) | Potency (CP203) | Potency (CP211) | Potency (CP215) | Potency (CP217) | Potency (CP237) | Potency (CP238)
0.956: Z-AUC ([1]; measured here: PEO4 Z-AUC)

CCCCCCCCCCC[C@@H](C[C@@H]1OC(=O)[C@H]1CCCCCC)OC(=O)[C@H](CC(C)C)NC=O
1.61: Z-AUC [1, 3]
1.43: Z-AUC ([1]; measured here: PEO4 Z-AUC)
inactive: Z-AUC [1] 1.22

C=C[C@H]1CN2CC[C@H]1C[C@@H]2[C@@H](O)c1ccnc2ccc(OC)cc12
inactive: Z-AUC [1] -0.544
-0.182: Z-AUC [1, 3]
-0.0481: Z-AUC ([1]; measured here: PEO4 Z-AUC)

CC(C)Nc1cccnc1N1CCN(C(=O)c2cc3cc(NS(C)(=O)=O)ccc3[nH]2)CC1
active: Potency (7G8) 12.6 µM
inactive: activity, negative = inhibition ([2]; parasite line A) -10.7% | activity, negative = inhibition ([2]; parasite line B) 24% | Potency (3D7) | Potency (AA1029) | Potency (AS120) | Potency (ATS189) | Potency (ATS95) | Potency (C2A) | Potency (CP185) | Potency (CP191) | Potency (CP192) | Potency (CP194) | Potency (CP201) | Potency (CP203) | Potency (CP211) | Potency (CP215) | Potency (CP217) | Potency (CP237) | Potency (CP238)

CC(=O)Oc1ccc(C)cc1
inactive: activity, negative = inhibition ([2]; parasite line A) 9.31% | activity, negative = inhibition ([2]; parasite line B) 10.5% | Potency (3D7) | Potency (7G8) | Potency (AA1029) | Potency (AS120) | Potency (ATS189) | Potency (ATS95) | Potency (C2A) | Potency (CP185) | Potency (CP191) | Potency (CP192) | Potency (CP194) | Potency (CP201) | Potency (CP203) | Potency (CP211) | Potency (CP215) | Potency (CP217) | Potency (CP237) | Potency (CP238)

CC(=O)O[C@H]1C[C@@H]2CC[C@@H]3[C@H](CC[C@@]4(C)[C@H]3C[C@H]([N+]3(C)CCCCC3)[C@@H]4OC(C)=O)[C@@]2(C)C[C@@H]1N1CCCCC1
inactive: Z-AUC [1] 1.73 | activity, negative = inhibition ([2]; parasite line B) -19.6% | Potency (3D7) | Potency (AS120) | Potency (CP194)
1.43: Z-AUC [1, 3]
1.85: Z-AUC ([1]; measured here: PEO4 Z-AUC)

C[C@@H](O)[C@H]1C(=O)N2C(C(=O)O)=C(S[C@@H]3CN[C@H](CNS(N)(=O)=O)C3)[C@H](C)[C@H]12
0.433: Z-AUC ([1]; measured here: PEO4 Z-AUC)
inactive: Z-AUC [1] -0.121 | activity, negative = inhibition ([2]; parasite line A) 0.841% | activity, negative = inhibition ([2]; parasite line B) 3.74% | Potency (3D7) | Potency (7G8) | Potency (AA1029) | Potency (AS120) | Potency (ATS189) | Potency (ATS95) | Potency (C2A) | Potency (CP185) | Potency (CP191) | Potency (CP192) | Potency (CP194) | Potency (CP201) | Potency (CP203) | Potency (CP211) | Potency (CP215) | Potency (CP217) | Potency (CP237) | Potency (CP238)
0.644: Z-AUC [1, 3]

CCCN(CCC)S(=O)(=O)c1ccc(C(=O)O)cc1
inactive: activity, negative = inhibition ([2]; parasite line A) 12.1% | activity, negative = inhibition ([2]; parasite line B) 6% | Potency (3D7) | Potency (7G8) | Potency (AA1029) | Potency (AS120) | Potency (ATS189) | Potency (ATS95) | Potency (C2A) | Potency (CP185) | Potency (CP191) | Potency (CP192) | Potency (CP194) | Potency (CP201) | Potency (CP203) | Potency (CP211) | Potency (CP215) | Potency (CP217) | Potency (CP237) | Potency (CP238)

OCc1ccccn1
inactive: activity, negative = inhibition ([2]; parasite line A) 7.68% | activity, negative = inhibition ([2]; parasite line B) 8.75% | Potency (3D7) | Potency (7G8) | Potency (AA1029) | Potency (AS120) | Potency (ATS189) | Potency (ATS95) | Potency (C2A) | Potency (CP185) | Potency (CP191) | Potency (CP192) | Potency (CP194) | Potency (CP201) | Potency (CP203) | Potency (CP211) | Potency (CP215) | Potency (CP217) | Potency (CP237) | Potency (CP238)

CCN1CCN(C(=O)N[C@@H](C(=O)N[C@@H]2C(=O)N3C(C(=O)O)=C(CSc4nnnn4C)CS[C@H]23)c2ccc(O)cc2)C(=O)C1=O
0.559: Z-AUC [1, 3]
0.224: Z-AUC ([1]; measured here: PEO4 Z-AUC)
inactive: Z-AUC [1] 0.353

Clc1cccc(C(c2ccc3nc[nH]c3c2)n2ccnc2)c1 (centres undefined)
active: Potency ([2]; parasite line B) 10 µM | Potency (3D7) 11.2 µM | Potency (7G8) 5.01 µM | Potency (AS120) 11.2 µM | Potency (C2A) 10 µM | Potency (CP211) 12 µM
0.19: Z-AUC ([1]; measured here: PEO4 Z-AUC)
0.0386: Z-AUC [1, 3]
inactive: Z-AUC [1] -0.1 | Potency (CP185) | Potency (CP238)

Cc1ccc(-c2ncc(Cl)cc2-c2ccc(S(C)(=O)=O)cc2)cn1
active: Potency (7G8) 8.91 µM
0.717: Z-AUC [1, 3]
0.912: Z-AUC ([1]; measured here: PEO4 Z-AUC)
inactive: Z-AUC [1] 0.855 | Potency (3D7) | Potency (CP192) | Potency (CP194) | Potency (CP201) | Potency (CP211)

O=C1[C@H](CC[C@H](O)c2ccc(F)cc2)[C@@H](c2ccc(O)cc2)N1c1ccc(F)cc1
inactive: Z-AUC [1] 1.11
1.08: Z-AUC [1, 3] | Z-AUC ([1]; measured here: PEO4 Z-AUC)

CC(=O)O[C@]1(C(C)=O)CC[C@H]2[C@@H]3C=C(C)C4=CC(=O)CC[C@]4(C)[C@H]3CC[C@@]21C
inactive: Z-AUC [1] 0.958
0.47: Z-AUC ([1]; measured here: PEO4 Z-AUC)
0.601: Z-AUC [1, 3]

CCOC(=O)[C@H](CCc1ccccc1)N[C@@H](C)C(=O)N1[C@H](C(=O)O)C[C@@H]2CCC[C@@H]21
-0.134: Z-AUC [1, 3]
inactive: Z-AUC [1] -0.637
-0.409: Z-AUC ([1]; measured here: PEO4 Z-AUC)

O=C(O)P(=O)(O)O
inactive: activity, negative = inhibition ([2]; parasite line A) 3.96% | activity, negative = inhibition ([2]; parasite line B) -2.94% | Potency (3D7) | Potency (7G8) | Potency (AA1029) | Potency (AS120) | Potency (ATS189) | Potency (ATS95) | Potency (C2A) | Potency (CP185) | Potency (CP191) | Potency (CP192) | Potency (CP194) | Potency (CP201) | Potency (CP203) | Potency (CP211) | Potency (CP215) | Potency (CP217) | Potency (CP237) | Potency (CP238)

COc1cc(C(=S)N2CCOCC2)ccc1O
inactive: activity, negative = inhibition ([2]; parasite line A) 1.83% | activity, negative = inhibition ([2]; parasite line B) -2.75% | Potency (3D7) | Potency (7G8) | Potency (AA1029) | Potency (AS120) | Potency (ATS189) | Potency (ATS95) | Potency (C2A) | Potency (CP185) | Potency (CP191) | Potency (CP192) | Potency (CP194) | Potency (CP201) | Potency (CP203) | Potency (CP211) | Potency (CP215) | Potency (CP217) | Potency (CP237) | Potency (CP238)

N=C(N)N1CCc2ccccc2C1
inactive: activity, negative = inhibition ([2]; parasite line A) 15.6% | activity, negative = inhibition ([2]; parasite line B) 0.433% | Potency (3D7) | Potency (7G8) | Potency (AA1029) | Potency (AS120) | Potency (ATS189) | Potency (ATS95) | Potency (C2A) | Potency (CP185) | Potency (CP191) | Potency (CP192) | Potency (CP194) | Potency (CP201) | Potency (CP203) | Potency (CP211) | Potency (CP215) | Potency (CP217) | Potency (CP237) | Potency (CP238)
